# ChEMBL document CHEMBL3988442, “University of Dundee, Small-Polar-MMV Screening Library” (2021)
# Among all 66,000 compounds or so, about 960 (1.5%) showed an effect of 50% or more. Many of the other results were omitted from the sample, so strong results are more common in it than they were.
# Tested on: Trypanosoma brucei
# Assay: Trypanosoma brucei 72 hour study
# Format: functional, organism-based
# Set-up: scale not given: in the data most compounds retested in dose-response had high values
compound,measurement,setting,value
O=C(NCCc1ccn(-c2ccccc2)n1)N1CCCC(O)C1 (stereo not drawn),Percent Effect,10 µM,103.1%
O=C(NCCC1Cc2ccccc2C1)N1CCCC(O)C1 (stereo not drawn),Percent Effect,"30.3 µM, […]",-66.43%
CCOC1CCN(C(=O)NCCc2ccn(-c3ccccc3)n2)CC1,Percent Effect,10 µM,-34.62%
CSc1ccccc1C(=O)N1C[C@H]2CC[C@@H]1CN(C(=O)N(C)C)C2,Percent Effect,"30 µM, 30.03 µM",-19.87%
O=C(O)C(F)(F)F.O=C([C@H]1CC[C@@H]2[C@@H](CCN2C2CCCC2)O1)N1CCOCC1,Percent Effect,"30.3 µM, […]",3.599%
Cc1ccc(CN2CCC3(CCC3NC(=O)c3ccn(C)c3)CC2)s1.O=C(O)C(F)(F)F (stereo not drawn),Percent Effect,"30 µM, 30.03 µM",-8.436%
COc1c(CNCCNC(=O)c2ccccc2)c(C)nn1C.Cl,Percent Effect,"30.3 µM, […]",-11.06%
CCN(C)S(=O)(=O)NCC(O)c1c(Cl)cccc1Cl (stereo not drawn),Percent Effect,"30 µM, 30.03 µM",-61.52%
CSc1ncc(C(=O)N2CCN(c3ccccc3C)CC2C)cn1 (stereo not drawn),Percent Effect,"30.3 µM, […]",-20.66%
Cc1ccccc1N1CCN(C(=O)c2cscn2)C(C)C1 (stereo not drawn),Percent Effect,"30.3 µM, […]",-44.71%
Cc1ccccc1N1CCN(C(=O)c2ccc[nH]2)C(C)C1 (stereo not drawn),Percent Effect,"30 µM, 30.03 µM",53.58%
CNc1cc(C(=O)NCCC2=CSC3=NCCCN23)ccn1,Percent Effect,"30.3 µM, […]",4.45%
Cc1cc(C)n(CC2CCCCN2C(=O)c2ccc3c(c2)COC3)n1 (stereo not drawn),Percent Effect,10 µM,-3.538%
same,Percent Effect,"30.3 µM, […]",12.9%
O=C(CN1CCC(c2cc(=O)n3c(n2)CCCCC3)C1)N1CCCCC1.O=C(O)CC(O)(CC(=O)O)C(=O)O (stereo not drawn),Percent Effect,"30.3 µM, […]",-90.53%
CC(=O)NC1CC(C)(C)Cc2c1cnn2-c1cccc(F)c1 (stereo not drawn),Percent Effect,"30 µM, 30.03 µM",-59.29%
CS(=O)(=O)NC(=O)c1nnn(-c2cccc(F)c2)c1C1CC1,Percent Effect,"30.3 µM, […]",-19.55%
CC1(C)Cc2c(cnn2-c2ccccc2)C(NC2CCSCC2)C1 (stereo not drawn),Percent Effect,"30 µM, 30.03 µM",82.22%
CC1(C)Cc2c(cnn2-c2cccc(F)c2)C(NC2CCSCC2)C1 (stereo not drawn),Percent Effect,"30 µM, 30.03 µM",99.5%
Cc1nn(-c2ccccc2)c(C)c1CNC(=O)NC1CC1,Percent Effect,"30 µM, 30.03 µM",-13.2%
CCC(Nc1nnnn1-c1ccccc1)C(=O)NC1CCSCC1 (stereo not drawn),Percent Effect,"30 µM, 30.03 µM",-25.42%
O=C(O)C(F)(F)F.O=C(O)C(F)(F)F.c1ccc(CN2CC[C@@H]3O[C@@H](COCC4CCOCC4)CC[C@@H]32)nc1,Percent Effect,"30 µM, 30.03 µM",11.6%
Nc1ccnc(N2C[C@@H]3CC[C@H](C2)N(CC2CCC2)C3=O)n1,Percent Effect,"30 µM, 30.03 µM",-6.843%
COc1ncccc1CN1CC[C@]2(C[C@@H](OCc3ccccn3)CO2)C1.O=C(O)C(F)(F)F.O=C(O)C(F)(F)F.O=C(O)C(F)(F)F,Percent Effect,"30 µM, 30.03 µM",2.267%
CCSc1ccc(C(=O)N2CC[C@](O)(CC)[C@H](O)C2)s1,Percent Effect,"30.3 µM, […]",-1.451%
O=C(c1ccc(=O)[nH]c1)N1CCC(Oc2cccc(C(F)(F)F)c2)CC1,Percent Effect,"30.3 µM, […]",9.238%
OC1(CN2CCC(Oc3cccc(C(F)(F)F)c3)CC2)CCNC1 (stereo not drawn),Percent Effect,"30 µM, 30.03 µM",92%
O=C(O)C(F)(F)F.O=C([C@H]1C[C@@H]2CCN(c3cccc(F)c3)C[C@H]2O1)N1CCCCO1,Percent Effect,"30.3 µM, […]",-0.6141%
CC[C@@H]1N(Cc2ccc(F)cc2)CCC[C@]12CCC(=O)N2CCOC.O=C(O)C(F)(F)F,Percent Effect,"30.3 µM, […]",-80.81%
Cc1nnc(N2CC[C@@H](OCC3CC3)[C@@H](Cc3ccccc3)C2)s1.O=C(O)C(F)(F)F,Percent Effect,"30.3 µM, […]",100.5%
Cc1nc(C2(O)CCCNCC2)sc1CCOc1ccccc1Cl.Cl (stereo not drawn),Percent Effect,"30.3 µM, […]",102.3%
COCCNCc1cc2c(C)cc(C)cc2n2c(=O)n(C)nc12,Percent Effect,"30.3 µM, […]",39.03%
CC(=O)N1CCC(c2n[nH]cc2-c2ccnc(N)c2)C1 (stereo not drawn),Percent Effect,"30.3 µM, […]",-2.575%
CC(C)CC(=O)N1CC(=O)c2sc(NC3CCCCC3)nc2C1,Percent Effect,"30.3 µM, […]",-18.82%
Cc1cc(C)c2cc(CNCC3CCCO3)c3nn(C)c(=O)n3c2c1 (stereo not drawn),Percent Effect,"30.3 µM, […]",73.49%
CC(N)C(=O)N1CCC(Oc2cccc(C(F)(F)F)c2)CC1 (stereo not drawn),Percent Effect,"30.3 µM, […]",98.32%
O=C(c1cccnc1)N1CCC(Oc2cccc(C(F)(F)F)c2)CC1,Percent Effect,"30.3 µM, […]",6.021%
CN(C)[C@@H]1CN(C(=O)CCc2ccccc2)[C@@H]2CCCO[C@H]12.O=C(O)C(F)(F)F,Percent Effect,"30.3 µM, […]",-48.96%
CC(C)NC1CCc2[nH]c(=O)ccc2C1.O=C(O)C(F)(F)F (stereo not drawn),Percent Effect,"30.3 µM, […]",-14.11%
Cc1cnc(N2CCCC3(COCCN(c4nccs4)C3)C2)nc1 (stereo not drawn),Percent Effect,"30.3 µM, […]",-22.75%
Cc1nc(NCc2ccc(F)cc2)cc(C2CCCN2)n1.Cl (stereo not drawn),Percent Effect,"30.3 µM, […]",-9.094%
Cc1ncc(C(=O)NCCOc2ccccc2F)c(C)n1,Percent Effect,"30 µM, 30.03 µM",-71.35%
Cn1nc(C(=O)N2CCOCC2)cc1C(=O)Nc1c(Cl)cccc1Cl,Percent Effect,"30 µM, 30.03 µM",-27.89%
Cn1c(CCN2CCN(CCc3ccccc3)CC2)nc2ccccc21,Percent Effect,"30 µM, 30.03 µM",-13.15%
Fc1ccc(CNCc2nnc3n2CC(C(F)(F)F)CC3)cc1 (stereo not drawn),Percent Effect,"30 µM, 30.03 µM",-35.58%
COc1ccc(F)c(-c2ncccc2C(=O)N2C[C@H]3CC[C@@H]2C3)c1,Percent Effect,"30 µM, 30.03 µM",-6.323%
Cc1cc(CNC(=O)c2cc(NC(=O)C(C)C)ccc2Cl)no1,Percent Effect,"30.3 µM, […]",-13.13%
Fc1cccc(N2CCCC3(CN(Cc4ccco4)CCO3)C2)c1.O=C(O)C(F)(F)F.O=C(O)C(F)(F)F (stereo not drawn),Percent Effect,"30.3 µM, […]",99.09%
COc1ccc(OC)c([C@@H]2N[C@H](c3nccs3)Cc3ccsc32)c1,Percent Effect,"30.3 µM, […]",15.15%
O=C(CN1C[C@H]2C[C@H](OCc3ccccc3)C[C@H]2C1)N1CCOCC1,Percent Effect,"30.3 µM, […]",-15.88%
COc1ccc(OCc2sc(C3(O)CCCNCC3)nc2C)cc1.Cl (stereo not drawn),Percent Effect,"30.3 µM, […]",57.18%
C1CCC(CNC2CCCN(Cc3noc(C4CC4)n3)C2)C1 (stereo not drawn),Percent Effect,"30.3 µM, […]",26.01%
COc1cc(CCC(=O)N2CCC(c3cc4nccnc4[nH]3)CC2)on1,Percent Effect,"30.3 µM, […]",60.69%
